Screen size: about 5,500 compounds; about 2,000 (36%) were called active. Inconclusive results (about 18%) are left out. Cut-off read from the data, not from the text of the source: active = normalized growth mostly below about 0.91 (no sharp cut-off); inconclusive = no clear call, values can overlap the other calls; inactive = mostly above about 0.92. The list shows a part of the results.
Test: chemical genetic growth profiling, strain panel (AID 1159580);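 note: tested at 20 µM; growth read once vehicle control cultures reached saturation at 30 °C; 1 = growth at the plate median or of vehicle wells; lower values mean less growth of the strain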
Settings: growth OD
[1] = S. cerevisiae deletion strains, locus YDR150W, strain NUM1, stronger effect = lower value
[2] = S. cerevisiae deletion strains, locus YPL055C, strain LGE1, stronger effect = lower value
[3] = S. cerevisiae deletion strains, locus YPL241C, strain CIN2, stronger effect = lower value
[4] = S. cerevisiae deletion strains, locus YAL013W, strain DEP1, stronger effect = lower value
[5] = S. cerevisiae deletion strains, locus YBR229C, strain ROT2, stronger effect = lower value
[6] = S. cerevisiae deletion strains, locus YDL101C, strain DUN1, stronger effect = lower value
[7] = S. cerevisiae deletion strains, locus YDL134C, strain PPH21, stronger effect = lower value
[8] = S. cerevisiae deletion strains, locus YEL061C, strain CIN8, stronger effect = lower value
[9] = S. cerevisiae deletion strains, locus YGR078C, strain PAC10, stronger effect = lower value
[10] = S. cerevisiae deletion strains, locus YHR030C, strain SLT2, stronger effect = lower value
[11] = S. cerevisiae deletion strains, locus YHR087W, strain rtc3, stronger effect = lower value
[12] = S. cerevisiae deletion strains, locus YJR043C, strain POL32, stronger effect = lower value
[13] = S. cerevisiae deletion strains, locus YJR075W, strain HOC1, stronger effect = lower value
[14] = S. cerevisiae deletion strains, locus YKL190W, strain CNB1, stronger effect = lower value
[15] = S. cerevisiae deletion strains, locus YLR039C, strain RIC1, stronger effect = lower value
[16] = S. cerevisiae deletion strains, locus YLR058C, strain SHM2 (second series), stronger effect = lower value
[17] = S. cerevisiae deletion strains, locus YLR085C, strain ARP6, stronger effect = lower value
[18] = S. cerevisiae deletion strains, locus YLR262C, strain YPT6, stronger effect = lower value
[19] = S. cerevisiae deletion strains, locus YML094W, strain GIM5, stronger effect = lower value
[20] = S. cerevisiae deletion strains, locus YMR219W, strain ESC1, stronger effect = lower value
[21] = S. cerevisiae deletion strains, locus YMR263W, strain SAP30, stronger effect = lower value
[22] = S. cerevisiae deletion strains, locus YMR307W, strain GAS1, stronger effect = lower value
[23] = S. cerevisiae deletion strains, locus YNL153C, strain GIM3, stronger effect = lower value
[24] = S. cerevisiae deletion strains, locus YNL298W, strain CLA4 (second series), stronger effect = lower value
[25] = S. cerevisiae deletion strains, locus YNL322C, strain KRE1, stronger effect = lower value
[26] = S. cerevisiae deletion strains, locus YNR030W, strain Alg12, stronger effect = lower value
[27] = S. cerevisiae deletion strains, locus YPR135W, strain CTF4, stronger effect = lower value

Measured: normalized growth

O=C(O)CCC/C=C\C[C@@H]1[C@@H](/C=C/[C@H](O)C2Cc3ccccc3C2)[C@@H](F)C[C@@H]1O
inactive: S. cerevisiae deletion strains, locus YAL040C, strain CLN3, stronger effect = lower value 0.995 | S. cerevisiae deletion strains, locus YCL061C, strain MRC1 (second series), stronger effect = lower value 0.998 | [1] 1.01 | S. cerevisiae deletion strains, locus YDR363W, strain ESC2, stronger effect = lower value 0.993 | S. cerevisiae deletion strains, locus YER002W, strain NOP16, stronger effect = lower value 0.988 | S. cerevisiae deletion strains, locus YNL175C, strain NOP13, stronger effect = lower value 0.982 | S. cerevisiae deletion strains, locus YNL197C, strain WHI3, stronger effect = lower value 0.989 | S. cerevisiae deletion strains, locus YNL224C, strain SQS1, stronger effect = lower value 0.969 | S. cerevisiae deletion strains, locus YOR083W, strain WHI5 (second series), stronger effect = lower value 1.02 | [2] 0.99 | [3] 0.996

Cc1cc(N=CNO)c2ccccc2n1
inactive: [4] 1 | [5] 0.994 | S. cerevisiae deletion strains, locus YCL061C, strain MRC1, stronger effect = lower value 0.976 | [6] 0.966 | [7] 0.997 | [1] 0.938 | [8] 0.999 | [9] 0.981 | S. cerevisiae deletion strains, locus YGR229C, strain SMI1, stronger effect = lower value 1.01 | [10] 0.869 | [11] 1.04 | [12] 0.959 | [13] 1 | [14] 0.997 | [15] 0.959 | [16] 0.989 | [17] 0.932 | [18] 0.988 | [19] 1.01 | [20] 1 | [21] 0.994 | [22] 1.19 | S. cerevisiae deletion strains, locus YNL128W, strain TEP1, stronger effect = lower value 0.966 | [23] 0.987 | [24] 0.919 | [25] 0.962 | [26] 0.982 | [2] 1.04 | [3] 0.966 | [27] 0.955

COC(=O)c1c(OC)ccc(N=CNO)c1OC
inactive: [4] 1 | [5] 0.982 | [6] 0.993 | [7] 1.01 | [1] 0.962 | [8] 1.01 | [9] 1 | [10] 1.05 | [11] 0.986 | S. cerevisiae deletion strains, locus YJL187C, strain SWE1, stronger effect = lower value 0.985 | [12] 1 | [13] 0.976 | [14] 1.01 | [15] 1.02 | [16] 1 | [17] 0.999 | [18] 0.997 | [19] 0.993 | [20] 0.999 | [21] 0.926 | [22] 0.94 | [23] 0.989 | [24] 1.03 | [25] 1 | [26] 0.996 | [2] 0.888 | [3] 1.01 | [27] 1.07 | S. cerevisiae strains, strain wild type, stronger effect = lower value 1.03

CCCCc1ccc(N=CNO)c(C)c1
inactive: S. cerevisiae deletion strains, locus YAR019C, strain CDC15, stronger effect = lower value 0.985 | S. cerevisiae deletion strains, locus YBL105C, strain PKC1, stronger effect = lower value 1.01 | S. cerevisiae deletion strains, locus YBR135W, strain CKS1, stronger effect = lower value 0.983 | S. cerevisiae deletion strains, locus YBR136W, strain MEC1, stronger effect = lower value 0.976 | S. cerevisiae deletion strains, locus YBR160W, strain CDC28, stronger effect = lower value 0.996 | S. cerevisiae deletion strains, locus YDL017W, strain CDC7, stronger effect = lower value 0.997 | S. cerevisiae deletion strains, locus YDL028C, strain MPS1, stronger effect = lower value 0.974 | [6] 0.914 | S. cerevisiae deletion strains, locus YDL108W, strain KIN28, stronger effect = lower value 0.974 | S. cerevisiae deletion strains, locus YDL132W, strain cdc53, stronger effect = lower value 0.977 | S. cerevisiae deletion strains, locus YDR052C, strain DBF4, stronger effect = lower value 0.995 | S. cerevisiae deletion strains, locus YDR054C, strain cdc34, stronger effect = lower value 0.967 | S. cerevisiae deletion strains, locus YDR226W, strain ADK1, stronger effect = lower value 0.986 | S. cerevisiae deletion strains, locus YFL009W, strain cdc4, stronger effect = lower value 0.986 | S. cerevisiae deletion strains, locus YFL029C, strain CAK1, stronger effect = lower value 0.977 | S. cerevisiae deletion strains, locus YFR003C, strain YPI1, stronger effect = lower value 0.99 | S. cerevisiae deletion strains, locus YFR028C, strain CDC14, stronger effect = lower value 0.967 | S. cerevisiae deletion strains, locus YGR092W, strain DBF2, stronger effect = lower value 0.575 | S. cerevisiae deletion strains, locus YIL147C, strain SLN1, stronger effect = lower value 0.985 | S. cerevisiae deletion strains, locus YJL128C, strain PBS2, stronger effect = lower value 0.982 | S. cerevisiae deletion strains, locus YJR016C, strain ILV3, stronger effect = lower value 0.996 | S. cerevisiae deletion strains, locus YKL193C, strain SDS22, stronger effect = lower value 0.978 | S. cerevisiae deletion strains, locus YMR001C, strain CDC5, stronger effect = lower value 0.982 | S. cerevisiae deletion strains, locus YMR277W, strain FCP1, stronger effect = lower value 0.977 | S. cerevisiae deletion strains, locus YNL006W, strain LST8, stronger effect = lower value 1 | S. cerevisiae deletion strains, locus YNL161W, strain CBK1, stronger effect = lower value 0.992 | S. cerevisiae deletion strains, locus YNL207W, strain RIO2, stronger effect = lower value 0.968 | S. cerevisiae deletion strains, locus YNL222W, strain SSU72, stronger effect = lower value 0.985 | S. cerevisiae deletion strains, locus YOL078W, strain AVO1, stronger effect = lower value 0.948 | S. cerevisiae deletion strains, locus YOR329C, strain SCD5, stronger effect = lower value 0.993 | S. cerevisiae deletion strains, locus YPL209C, strain IPL1, stronger effect = lower value 0.993 | S. cerevisiae deletion strains, locus YPR025C, strain CCL1, stronger effect = lower value 0.993 | S. cerevisiae deletion strains, locus YPR106W, strain ISR1, stronger effect = lower value 0.989 | S. cerevisiae deletion strains, locus YPR111W, strain DBF20, stronger effect = lower value 0.995 | S. cerevisiae deletion strains, strain NNK1, stronger effect = lower value 0.974 | S. cerevisiae deletion strains, strain TSCII, stronger effect = lower value 0.964
active: S. cerevisiae deletion strains, locus YDL214C, strain PRR2, stronger effect = lower value 0.427 | S. cerevisiae deletion strains, locus YDR477W, strain SNF1, stronger effect = lower value 0.463 | S. cerevisiae deletion strains, locus YER123W, strain YCK3, stronger effect = lower value 0.242 | S. cerevisiae deletion strains, locus YER133W, strain GLC7, stronger effect = lower value 0.41 | S. cerevisiae deletion strains, locus YFR019W, strain FAB1, stronger effect = lower value 0.255 | S. cerevisiae deletion strains, locus YGR040W, strain KSS1, stronger effect = lower value 0.485 | S. cerevisiae deletion strains, locus YGR052W, strain FMP48, stronger effect = lower value 0.246 | [10] 0.225 | S. cerevisiae deletion strains, locus YHR079C, strain IRE1, stronger effect = lower value 0.146 | S. cerevisiae deletion strains, locus YHR082C, strain KSP1, stronger effect = lower value 0.362 | S. cerevisiae deletion strains, locus YHR205W, strain SCH9, stronger effect = lower value 0.475 | S. cerevisiae deletion strains, locus YJL095W, strain BCK1, stronger effect = lower value 0.178 | S. cerevisiae deletion strains, locus YJL157C, strain FAR1, stronger effect = lower value 0.45 | S. cerevisiae deletion strains, locus YJR066W, strain TOR1 (second series), stronger effect = lower value 0.181 | S. cerevisiae deletion strains, locus YJR066W, strain TOR1, stronger effect = lower value 0.236 | S. cerevisiae deletion strains, locus YKL048C, strain ELM1, stronger effect = lower value 0.604 | S. cerevisiae deletion strains, locus YKL067W, strain YNK1, stronger effect = lower value 0.48 | S. cerevisiae deletion strains, locus YKL101W, strain HSL1, stronger effect = lower value 0.488 | S. cerevisiae deletion strains, locus YKL203C, strain TOR2, stronger effect = lower value 0.391 | S. cerevisiae deletion strains, locus YLR113W, strain HOG1, stronger effect = lower value 0.259 | S. cerevisiae deletion strains, locus YLR133W, strain CKI1, stronger effect = lower value 0.558 | S. cerevisiae deletion strains, locus YLR403W, strain SFP1, stronger effect = lower value 0.465 | S. cerevisiae deletion strains, locus YML070W, strain DAK1, stronger effect = lower value 0.321 | S. cerevisiae deletion strains, locus YMR205C, strain PFK2 (second series), stronger effect = lower value 0.558 | S. cerevisiae deletion strains, locus YNL020C, strain ARK1, stronger effect = lower value 0.529 | S. cerevisiae deletion strains, locus YNL183C, strain NPR1, stronger effect = lower value 0.229 | S. cerevisiae deletion strains, locus YNL307C, strain MCK1 (second series), stronger effect = lower value 0.452 | S. cerevisiae deletion strains, locus YOL136C, strain PFK27, stronger effect = lower value 0.358 | S. cerevisiae deletion strains, locus YOR061W, strain CKA2, stronger effect = lower value 0.528 | S. cerevisiae deletion strains, locus YOR119C, strain RIO1, stronger effect = lower value 0.332 | S. cerevisiae deletion strains, locus YOR231W, strain MKK1, stronger effect = lower value 0.281 | S. cerevisiae deletion strains, locus YPL031C, strain PHO85, stronger effect = lower value 0.444 | S. cerevisiae deletion strains, locus YPL153C, strain RAD53, stronger effect = lower value 0.369 | S. cerevisiae deletion strains, locus YPL204W, strain HRR25, stronger effect = lower value 0.418 | S. cerevisiae deletion strains, locus YPL256C, strain CLN2, stronger effect = lower value 0.267

Reference: PubChem BioAssay AID1159580 (chemical genetic matrix, 2015)
